From PubChem BioAssay AID2625 (National Center for Advancing Translational Sciences (NCATS), 2010)
Records with an inconclusive call do not appear. Calls of active or inactive are those of the source. The call rests on the fitted dose curve; in most records, active means well fitted curve in the direction sought with a large enough effect; inconclusive means small, poorly fitted or top-dose-only effect, or effect the other way, or another doubt; inactive means no such curve, though single readings can be large or run the other way.

Each molecule was assayed against Pyruvate kinase PKLR (Homo sapiens) (UniProt P30613) (assay: Secondary LDH Assay for Activators of Human Liver Pyruvate Kinase: for Probe SAR). Conditions: purified hPK-L, LDH-coupled NADH fluorescence kinetic; series mostly up to 58.2 µM.
Text: NIH Chemical Genomics Center [NCGC]
Matthew G. Vander Heiden, M.D., Ph.D. [Harvard Medical School, 77 Avenue Louis Pasteur, Boston, MA 02115]
Human pyruvate kinase liver (hPK-L)enzyme was supplied as a highly purified (>95% pure) preparation from Harvard Medical School and a secondary assay was used to evaluate compounds. This assay couples the formation of pyruvate from hPK-R using lactate dehydrogenase (LDH) and NADH. The depletion of NADH is followed in a fluorescent-based kinetic assay that follows the formation of pyruvate to lactate, as catalyzed LDH. Pyruvate kinase substrates, PEP and ADP, were present in the assay at 0.1 mM and 4 mM respectively. In this kinetic assay initial rates were determined by following the fluorescence of NADH depletion.
NCGC Assay Protocol Summary:
Three uL of substrate mix (final concentration, 50 mM Tris-Cl pH 8.0, 200 mM KCl, 15 mM MgCl2, 0.1 mM PEP, 4.0 mM ADP, and 0.2 mM NADH) was dispensed into black-solid 1536 well plates. 23 nL of compounds were delivered by a pin tool and 1 uL of enzyme mix (final concentrations, 10 nM hPK-L and 1 uM of LDH) was added. Plates were immediately placed in ViewLux (Perkin Elmer) and NADH fluorescence was determined at 30 second exposure intervals for between 3 and 6 minutes. Data were normalized to the uninhibited and EC100 activation using known activators such as fructose-bis-phosphate.

Sequence of Pyruvate kinase PKLR (Homo sapiens) (P30613 whole entry, looked up): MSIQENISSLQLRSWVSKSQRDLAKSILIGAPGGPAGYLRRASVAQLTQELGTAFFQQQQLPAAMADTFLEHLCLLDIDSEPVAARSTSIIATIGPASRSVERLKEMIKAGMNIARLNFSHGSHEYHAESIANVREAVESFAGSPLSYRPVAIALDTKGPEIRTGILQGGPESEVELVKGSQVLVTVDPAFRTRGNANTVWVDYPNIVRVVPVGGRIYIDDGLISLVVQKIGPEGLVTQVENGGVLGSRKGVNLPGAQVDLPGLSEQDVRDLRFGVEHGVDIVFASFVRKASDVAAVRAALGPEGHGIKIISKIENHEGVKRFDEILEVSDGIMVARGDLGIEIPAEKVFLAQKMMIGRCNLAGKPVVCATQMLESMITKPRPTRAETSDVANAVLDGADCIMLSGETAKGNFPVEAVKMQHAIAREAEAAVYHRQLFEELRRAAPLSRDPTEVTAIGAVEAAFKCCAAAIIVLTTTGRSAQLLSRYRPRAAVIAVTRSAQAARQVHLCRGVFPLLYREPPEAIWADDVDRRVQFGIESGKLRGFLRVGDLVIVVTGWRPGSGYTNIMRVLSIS

outcome, inactive:
O=C1CCc2cc(S(=O)(=O)Nc3cc(F)cc(Cl)c3)c(F)cc2N1
COc1cccc(NS(=O)(=O)c2ccc3c(c2)CCC(=O)N3)c1
O=C1c2ccccc2C(=O)N1Cc1ccccc1
Cc1ccc(NS(=O)(=O)c2ccc3c(c2)n(C)c(=O)n3C)cc1C
O=S1(=O)N=C(Oc2ccccc2Cl)c2ccccc21
COc1cc(N2C(=O)c3ccccc3C2=O)c2ncccc2c1
Cc1ccccc1Nc1c(-c2ccc(Cl)s2)nc2ccccn12
Cc1ccc(NC(=O)c2ccc3c(c2)CCC(=O)N3)cc1C
O=C1CCc2cc(S(=O)(=O)Nc3ccc4ncccc4c3)ccc2N1
O=C1CCc2cc(S(=O)(=O)Nc3cccnc3)ccc2N1
Cc1cc(NS(=O)(=O)c2ccc3c(c2)CCC(=O)N3)ccc1F
O=C1CCc2cc(S(=O)(=O)Nc3cccc(C(F)(F)F)c3)ccc2N1
Cc1ccc(NS(=O)(=O)c2ccc3[nH]c(=O)[nH]c3c2)cc1C
O=C1CCc2cc(S(=O)(=O)Nc3cccc(Cl)c3)ccc2N1
Cc1cc(N2C(=O)c3ccccc3C2=O)n[nH]1
Cc1ccc(NS(=O)(=O)c2ccc3c(c2)CCN(C(=O)C(F)(F)F)C3)cc1C
Cc1ccc(Cl)cc1NS(=O)(=O)c1cc2c(cc1Cl)CCC(=O)N2
COc1cc(F)c(S(=O)(=O)N2CCCN(S(=O)(=O)c3cccc(N)c3)CC2)c(F)c1
COc1ccc(NS(=O)(=O)c2ccc3c(c2)CCC(=O)N3)cc1
O=C1CCc2cc(S(=O)(=O)Nc3ccncc3)ccc2N1
Cc1ccc(NS(=O)(=O)c2cc3c(cc2F)NC(=O)CC3)cc1C
Cc1ccc(NS(=O)(=O)c2ccc3c(c2)CCC(=O)N3)cc1
O=C1CCc2cc(S(=O)(=O)Nc3ccccc3-c3ccccc3)ccc2N1
CSc1cc2c(s1)c1cnn(Cc3cccc(O)c3)c(=O)c1n2C
O=C1c2ccccc2C(=O)N1c1cccc(Cl)c1
O=C1NS(=O)(=O)c2ccccc21
Cc1ccc2nc(-c3ccc(C)o3)c(NC3CCCC3)n2c1
O=C1c2ccccc2C(=O)N1Cc1cccnc1
O=C1CCc2cc(S(=O)(=O)NCc3ccccc3)ccc2N1
CC(=O)Nc1cccc(S(=O)(=O)Nc2ccc(C)c(C)c2)c1
Cc1c(Cl)cccc1NS(=O)(=O)c1cc2c(cc1Cl)CCC(=O)N2
Cc1ccc(NS(=O)(=O)c2cc3c(cc2Cl)CCC(=O)N3)cc1C
O=C1CCc2cc(S(=O)(=O)Nc3cccc(-c4ccccc4)c3)ccc2N1
Cc1ccc(NS(=O)(=O)c2ccc3c(c2)oc(=O)n3C)cc1C
CCNc1cccc(S(=O)(=O)N2CCN(S(=O)(=O)c3ccc4c(c3)OCCO4)CC2)c1
Cc1ccc(NS(=O)(=O)c2ccc3c(c2)CC(=O)N3)cc1C
Cc1ccc(NS(=O)(=O)c2ccc3c(c2)CCO3)cc1C
Cc1c(Cl)cccc1NS(=O)(=O)c1cc2c(cc1F)NC(=O)CC2
CC(=O)N1CCc2cc(S(=O)(=O)Nc3ccc(C)c(C)c3)ccc21
Cc1ccc(NS(=O)(=O)c2cc3c(cc2/C=C/c2ccccc2)NC(=O)CO3)cc1C
